High-throughput results from PubChem BioAssay.
ALR inh = blocks human ALR sulfhydryl oxidase activity; purified ALR, DTT oxidation, H2O2 HRP-luminol luminescence; actives 3.8% (n = 290,000); inhibition, % (no concentration beside the values); P55789;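 active means mean replicate inhibition above about 79%, with every replicate also reaching it, limit read from the data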
Target sequence (P55789 whole entry, looked up): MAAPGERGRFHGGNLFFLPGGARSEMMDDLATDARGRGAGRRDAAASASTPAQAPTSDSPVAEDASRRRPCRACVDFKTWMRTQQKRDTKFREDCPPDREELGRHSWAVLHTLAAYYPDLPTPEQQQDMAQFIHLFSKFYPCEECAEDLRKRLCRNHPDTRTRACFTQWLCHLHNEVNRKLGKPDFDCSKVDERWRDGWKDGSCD
PfGluPho inh = PfG6PD (Plasmodium falciparum) enzyme inhibition. PfGluPho enzyme, NADPH resazurin-diaphorase fluorescence. actives 0.78% (n = 350,000). inhibition, % at 20 µM;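 active means inhibition reaching at least a set limit at 20 µM in the primary screen, cut at about 59% in these data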
PHOSPHO1 block = blocks human PHOSPHO1 phosphatase activity; Q8TCT1; actives 1.1% (n = 290,000); inhibition, % at 13.3 µM; AID 1565; recombinant PHOSPHO1, absorbance phosphatase assay; in the data active means inhibition above about 60%
Target sequence (Q8TCT1 whole entry, looked up): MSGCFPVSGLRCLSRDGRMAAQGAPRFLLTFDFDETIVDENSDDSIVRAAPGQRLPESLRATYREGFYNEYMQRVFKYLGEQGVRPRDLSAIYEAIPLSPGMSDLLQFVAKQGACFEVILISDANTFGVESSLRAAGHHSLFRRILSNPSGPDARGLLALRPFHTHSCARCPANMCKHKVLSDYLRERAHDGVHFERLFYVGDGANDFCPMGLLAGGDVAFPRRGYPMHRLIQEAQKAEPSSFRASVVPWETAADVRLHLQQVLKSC
M18AAP inhibitor = blocks P. falciparum M18 aspartyl aminopeptidase | recombinant PfM18AAP, H-Glu-NHMec fluorogenic cleavage | inhibition, % at 7.35 µM | actives 1.2% (n = 290,000) | AID 1822;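 active means inhibition above the campaign mean inhibition over all tested compounds plus 3 SD, cut at about 28% in these data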
H9c2 protect = modulators protecting cardiomyocytes from myocardial damage; H9c2 cardiomyocytes, H2O2 injury protection, ATPLite, 2 h; protection from H2O2 cell death, % at 20 µM; actives 0.63% (n = 360,000); AID 588492;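 active means compounds giving at least 50% protection of heart cells from peroxide-induced death in the single-dose screen, raw or plate-pattern-corrected value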
Numbers stand for hits; 0 = inactive; - = not tested or not shown; ! = not confirmed by another sample. A selection: hits, their analogues and other compounds. The true share with any hit is near 5.6%.

SMILES	ALR inh	PfGluPho inh	PHOSPHO1 block	M18AAP inhibitor	H9c2 protect
Cc1ccc(OC(=O)N(C)C[C@@H]2OCc3cnnn3CCCC(=O)N([C@@H](C)CO)C[C@@H]2C)cc1	-	0	-	-	0
CN1CCN(c2ccc(N)cc2)CC1	99	0	0	0	0
COCCCn1c(N)c(C(=O)Nc2sc3c(c2C(=O)OC)CCCC3)c2nc3ccccc3nc21	0	0	0	0	93
CC(Cc1ccccc1Sc1ccccc1O)N(C)C (configuration not stated)	98	0	0	0	0
CC1=NN(c2ccccc2)C(=O)C1/C=C1/C(=O)NC(=O)N(c2cc(C)cc(C)c2)C1=O (configuration not stated)	87	0	0	0	0
NCC(O)c1cc(O)c(O)cc1F (configuration not stated)	83	0	-	-	0
Cc1ccccc1-c1ccc2c(c1)C1c3c(-c4ccccc4)nnn3-c3ccccc3C(=O)N1CC2 (configuration not stated)	-	-	-	-	0
CC/C(=N\Nc1ccccc1)c1c(O)n(-c2ccc(OC)cc2)c(=O)[nH]c1=O	99	0	0	0	0
CCOc1ccc(N2C(=O)/C(=C/c3ccco3)C(=O)NC2=S)cc1	98	0	0	0	0
Cc1cc(C)cc(N2C(=O)NC(=O)/C(=C\C=C\c3ccco3)C2=O)c1	96	0	0	0	61
CN1CCN(c2ccc(N)c(N3CCN(C)CC3)c2)CC1	-	0	0	30	0
C=CCn1c(O)c(/C(CC)=N/NC(=S)Nc2ccccc2)c(=O)[nH]c1=O	-	0	67	0	0
COc1cc(O)c2c(c1)/C=C/C[C@H](O)[C@H](O)C(=O)CCC[C@H](C)OC2=O	-	-	-	-	0
O=C(CSC1c2ccccc2-c2ccccc21)N/N=C/c1ccccc1O	98	0	0	0	54
N/C(=N\N=C/c1ccc(-c2ccc(O)c(C(=O)O)c2)o1)N[N+](=O)[O-]	0	0	0	31	0
Cc1ccc(-n2c(=O)[nH]c3ccccc3c2=O)cc1[N+](=O)[O-]	-	-	-	-	0
CCC(=Nc1ccc(OC)cc1OC)c1c(O)[nH]c(=O)[nH]c1=O	0	0	0	0	0
Cc1ccc(CN2CCN(CC(=O)N3CCC4(CC3)OCCO4)C2=O)cc1	0	0	0	0	0
CCN1CCN(c2ccc(N)cc2C)CC1	99	0	0	0	0
CN1C(CC(O)c2ccccc2)CCCC1CC(O)c1ccccc1 (configuration not stated)	0	0	-	-	0
COc1ccc(-c2cc(=NCCCCCC(=O)O)c3cc(C)ccc3o2)cc1	-	0	0	0	0
O=C(c1ccc(-c2ccccc2)c(F)c1)C1CCCN(CCO)C1 (configuration not stated)	0	0	60	0	0
CSCCC(c1nnnn1-c1ccc2c(c1)OCCO2)N1CCC(n2c(=O)[nH]c3ccccc32)CC1 (configuration not stated)	-	-	-	-	0
CC(N)Cc1c[nH]c2c1ccc1ccccc12 (configuration not stated)	0	0	0	30	0
CCN1CCN(c2ccc(N)cc2)CC1	94	0	0	0	0
SMILES	ALR inh	PfGluPho inh	PHOSPHO1 block	M18AAP inhibitor	H9c2 protect
Cc1cccn2c(NCC3CCCO3)c(C(C)C)nc12 (configuration not stated)	78	0	0	0	0
O=C1c2ccccc2-c2cc3ccccc3cc21	-	0	-	-	0
Cc1ccc(CN2CCSc3ccc(C(=O)N4CCC5(CC4)OCCO5)cc32)cc1	80	0	0	0	0
COc1ccc(C(c2nnnn2C(C)(C)C)N2CCC3(CC2)C(=O)NCN3c2ccccc2)cc1 (configuration not stated)	-	-	-	-	0
O=C(c1ccc2c(c1)N(Cc1ccc(F)cc1)CCS2)N1CCC2(CC1)OCCO2	82	0	0	0	0
CCC(=Nc1cc(OC)ccc1OC)c1c(O)[nH]c(=O)[nH]c1=O	0	0	0	29	0
O=C1NC(=O)C(=Cc2ccccc2[N+](=O)[O-])C(=O)N1	-	0	-	-	0
CC(C)(C)n1nnnc1C(c1ccnc2ccccc12)N1CCC2(CC1)C(=O)NCN2c1ccccc1 (configuration not stated)	-	-	-	-	0
CCOP(=S)(OCC)N1CCOCCOCCN(P(=S)(OCC)OCC)CCOCCOCC1	0	0	0	0	0
O=C(c1ccc2c3c(cccc13)CC2)C1CCCN(Cc2ncc[nH]2)C1 (configuration not stated)	0	0	0	0	0
O=C1Nc2ccccc2Oc2ccccc21	-	0	-	-	0
CC(C)c1ccc(N2C(=O)NC(=O)/C(=C/C=C/c3ccco3)C2=O)cc1	-	0	0	0	0
Cc1ccc(N2C(=O)NC(=O)/C(=C/C=C/c3ccco3)C2=O)cc1	0	0	0	0	0
Cc1ccc(Sc2ccc(C=C3C(=O)N(C)C(=O)N(C)C3=O)o2)cc1	97	0	0	0	0
CC(C)(O)C1C2OC(=O)C1C1(O)CC3OC34C(=O)OC2C14C (configuration not stated)	-	0	-	-	0
CC1=NN(c2ccccc2)C(=O)/C1=C/c1c(O)[nH]c(=S)[nH]c1=O	0	0	86	0	0
O=S(=O)(c1cccc(C(F)(F)F)c1)N1Cc2ccccc2-n2nncc2C1	-	0	-	-	0
O=c1[nH]c2ccccc2n1C1CCN(C(c2cc3ccccc3o2)c2nnnn2Cc2ccccc2)CC1 (configuration not stated)	-	-	-	-	0
O=C(O)CCCc1ccc(N(CCCl)CCCl)cc1	99	0	0	0	0
Cn1cc(C=C2C(=O)NC(=O)NC2=O)c2ccccc21	0	0	0	0	0
COc1ccc(-c2cc(=Nc3cccc(C(=O)O)c3)c3cc(C)ccc3o2)cc1	96	0	0	0	0
CCOC(=O)c1c(C)c(P(=S)(N2CCOCC2)N2CCOCC2)n(C)c1C	0	0	61	0	0
CN(C)c1ccc(P(=S)(N(C)C)N(C)C)cc1	99	0	0	0	0
COc1ccc(C(SCC(NC(=O)OCc2ccccc2)C(=O)O)c2ccc(OC)cc2)cc1 (configuration not stated)	-	0	-	-	0
Cn1c[n+](C)cc1C(O)c1ccccc1 (configuration not stated)	0	0	96!	0	0
SMILES	ALR inh	PfGluPho inh	PHOSPHO1 block	M18AAP inhibitor	H9c2 protect
CCOc1cc(-c2nc3c(C)cccn3c2NCC2CCCO2)ccc1O (configuration not stated)	97	0	0	0	0
CCOC(=O)C1CCN(/C=C2\C(=O)NC(=S)N(CC)C2=O)CC1	0	0	62	0	0
NS(=O)(=O)c1ccc(-c2ccc(C=C3C(=O)NC(=S)NC3=O)o2)cc1	0	-	0	0	-
O=C1c2cccc(N3CCNCC3)c2C2CCCCN12 (configuration not stated)	-	-	-	-	0
O=C(c1ccc2c3c(cccc13)CC2)C1CCCN(CC2CC2)C1 (configuration not stated)	0	0	60	0	0
CCc1ccc(N2C(=O)NC(=O)/C(=C\C=C\c3ccco3)C2=O)cc1	98	0	0	0	0
N#Cc1c(/N=C/C2C(=O)NC(=S)NC2=O)sc2c1CCCC2	93	0	0	0	0
CN1CCN(c2ccc(C=O)cc2)CC1	0	0	0	0	0
